# Source: PubChem BioAssay
# Unmarked numbers belong to inactive results. Activity calls are given as the source filed them. Unless noted, no stated cut-off is given here; in the data, active means inhibition above about 30%; inactive means the rest.
# Legend:
# [1] = target: Nuclear receptor coactivator 3 (Homo sapiens) (UniProt Q9Y6Q9); assay: SRC3 coactivator transcriptional activity inhibitors, confirmation, cell-based, luminescence, quadruplicate (AID 588792;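 active means mean inhibition over 43.08%, the solvent-only control mean plus 3 SD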;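 further: 0% = DMSO treated cells and 100% = gossypol at 36 µM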); details: HEK293 GAL4-SRC3 luciferase reporter, at 3.6 µM, stronger effect = higher value
# Nuclear receptor coactivator 3 (Homo sapiens), sequence (Q9Y6Q9 whole entry, looked up, the tested form may be a part): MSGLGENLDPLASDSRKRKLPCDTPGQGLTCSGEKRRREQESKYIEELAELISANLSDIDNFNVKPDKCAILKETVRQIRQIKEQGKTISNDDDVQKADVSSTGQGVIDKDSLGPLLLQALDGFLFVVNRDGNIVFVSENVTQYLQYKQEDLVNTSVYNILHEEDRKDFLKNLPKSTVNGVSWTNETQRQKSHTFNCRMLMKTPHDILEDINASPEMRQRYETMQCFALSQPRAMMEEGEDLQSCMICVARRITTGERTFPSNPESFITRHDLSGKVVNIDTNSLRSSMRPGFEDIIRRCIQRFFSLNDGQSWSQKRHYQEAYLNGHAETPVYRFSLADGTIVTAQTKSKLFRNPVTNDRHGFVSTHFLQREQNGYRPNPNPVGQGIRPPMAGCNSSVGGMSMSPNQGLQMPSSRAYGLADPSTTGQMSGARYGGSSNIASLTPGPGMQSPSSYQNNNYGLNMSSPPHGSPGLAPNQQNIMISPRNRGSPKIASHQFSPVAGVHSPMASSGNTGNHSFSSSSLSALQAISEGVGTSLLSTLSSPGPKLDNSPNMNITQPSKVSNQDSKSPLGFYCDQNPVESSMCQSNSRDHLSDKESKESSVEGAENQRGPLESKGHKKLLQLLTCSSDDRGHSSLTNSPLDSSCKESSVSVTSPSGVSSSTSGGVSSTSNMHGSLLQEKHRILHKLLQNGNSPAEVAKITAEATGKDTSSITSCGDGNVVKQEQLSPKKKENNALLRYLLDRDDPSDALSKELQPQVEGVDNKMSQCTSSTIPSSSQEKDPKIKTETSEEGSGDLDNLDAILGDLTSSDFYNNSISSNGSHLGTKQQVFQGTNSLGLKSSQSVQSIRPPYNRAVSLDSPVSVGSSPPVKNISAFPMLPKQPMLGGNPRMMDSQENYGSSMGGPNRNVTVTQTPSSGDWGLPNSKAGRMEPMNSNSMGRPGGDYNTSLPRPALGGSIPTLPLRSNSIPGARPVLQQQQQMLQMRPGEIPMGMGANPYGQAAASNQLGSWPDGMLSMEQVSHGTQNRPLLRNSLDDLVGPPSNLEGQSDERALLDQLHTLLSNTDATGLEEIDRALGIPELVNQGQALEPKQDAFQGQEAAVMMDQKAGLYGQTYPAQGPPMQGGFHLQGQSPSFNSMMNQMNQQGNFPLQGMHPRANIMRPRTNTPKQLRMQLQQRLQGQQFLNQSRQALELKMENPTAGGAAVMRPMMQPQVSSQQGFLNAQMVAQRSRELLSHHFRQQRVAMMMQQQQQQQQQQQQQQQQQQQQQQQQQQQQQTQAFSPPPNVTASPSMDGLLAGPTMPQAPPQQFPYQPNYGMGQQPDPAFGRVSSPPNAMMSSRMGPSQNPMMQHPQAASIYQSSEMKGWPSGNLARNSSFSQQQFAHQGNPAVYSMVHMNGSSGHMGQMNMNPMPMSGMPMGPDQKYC
# [2] = system: transactivating tegument protein VP16 (Human herpesvirus 1), Gal4-VP16 luciferase reporter; assay: VP16 transactivation inhibitors, counter-screen for SRC3 inhibitor project, cell-based, luminescence, high throughput (AID 588794); details: mammalian cells, VP16-driven luciferase reporter luminescence; at 3.6 µM; stronger effect = higher value
# [3] = target: Nuclear receptor coactivator 1 (Homo sapiens) (UniProt Q15788); assay: SRC1 coactivator transcriptional activity inhibitors, confirmation, cell-based, luminescence, quadruplicate (AID 588820;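 active means mean inhibition above 46.68%, the untreated control wells mean plus 3 SD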;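 further: 0% = DMSO wells and 100% = gossypol 36 µM treated wells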); details: HEK293 GAL4-SRC1 luciferase reporter, at 3.6 µM, stronger effect = higher value
# Nuclear receptor coactivator 1 (Homo sapiens), sequence (Q15788 whole entry, looked up, the tested form may be a part): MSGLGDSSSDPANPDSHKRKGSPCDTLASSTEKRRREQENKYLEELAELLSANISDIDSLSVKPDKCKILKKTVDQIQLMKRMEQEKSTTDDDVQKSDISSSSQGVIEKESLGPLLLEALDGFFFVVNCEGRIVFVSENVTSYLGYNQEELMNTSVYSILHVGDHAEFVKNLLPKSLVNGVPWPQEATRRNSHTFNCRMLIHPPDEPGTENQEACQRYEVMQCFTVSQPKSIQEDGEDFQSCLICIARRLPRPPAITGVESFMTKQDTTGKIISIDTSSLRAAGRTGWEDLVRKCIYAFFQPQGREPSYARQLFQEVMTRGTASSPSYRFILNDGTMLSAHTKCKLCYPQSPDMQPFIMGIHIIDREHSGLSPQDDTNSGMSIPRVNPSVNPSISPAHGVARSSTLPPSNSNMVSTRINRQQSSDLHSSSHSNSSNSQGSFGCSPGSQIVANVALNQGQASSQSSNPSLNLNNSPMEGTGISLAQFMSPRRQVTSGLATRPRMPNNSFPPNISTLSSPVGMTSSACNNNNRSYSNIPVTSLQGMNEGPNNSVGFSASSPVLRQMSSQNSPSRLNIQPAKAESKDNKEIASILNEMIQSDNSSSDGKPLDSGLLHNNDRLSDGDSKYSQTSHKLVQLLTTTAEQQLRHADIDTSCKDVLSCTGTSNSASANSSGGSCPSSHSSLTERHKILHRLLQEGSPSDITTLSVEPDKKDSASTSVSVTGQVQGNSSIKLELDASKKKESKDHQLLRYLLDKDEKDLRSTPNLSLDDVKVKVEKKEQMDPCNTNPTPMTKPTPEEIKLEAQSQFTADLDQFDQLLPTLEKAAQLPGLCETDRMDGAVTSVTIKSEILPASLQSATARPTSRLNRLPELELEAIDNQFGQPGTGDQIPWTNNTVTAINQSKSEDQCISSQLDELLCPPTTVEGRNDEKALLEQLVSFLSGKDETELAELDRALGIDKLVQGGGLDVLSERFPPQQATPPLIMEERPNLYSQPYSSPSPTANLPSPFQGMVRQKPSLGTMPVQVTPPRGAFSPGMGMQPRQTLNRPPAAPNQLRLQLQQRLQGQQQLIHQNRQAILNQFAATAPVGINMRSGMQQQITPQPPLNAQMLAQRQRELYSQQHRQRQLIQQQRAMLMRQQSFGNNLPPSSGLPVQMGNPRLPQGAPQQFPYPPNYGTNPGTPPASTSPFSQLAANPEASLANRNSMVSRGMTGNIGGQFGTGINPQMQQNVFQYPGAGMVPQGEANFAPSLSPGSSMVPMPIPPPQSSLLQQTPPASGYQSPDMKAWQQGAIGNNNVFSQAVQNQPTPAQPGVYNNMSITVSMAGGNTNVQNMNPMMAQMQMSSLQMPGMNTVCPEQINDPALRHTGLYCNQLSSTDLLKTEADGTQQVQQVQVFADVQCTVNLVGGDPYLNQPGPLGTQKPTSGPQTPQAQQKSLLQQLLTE
# [4] = VP16 transactivation inhibitors, counter-screen for SRC1 inhibitor project, cell-based, luminescence, high throughput (AID 588824; in the data active means inhibition above about 25%); details: cell-based VP16 transactivation luciferase luminescence; at 3.6 µM; stronger effect = higher value
# [5] = StAR promoter reporter inhibitors, counter-screen for LRH-1 inverse agonist project, cell-based, luminescence, high throughput (AID 651611; in the data active means inhibition above about 28%); details: StAR promoter luciferase reporter counterscreen, at 3.6 µM, stronger effect = higher value
# [6] = target: Nuclear receptor subfamily 5 group A member 2 (Homo sapiens) (UniProt O00482); assay: LRH-1 (NR5A2) inverse agonists, retest, confirmation, cell-based, luminescence (AID 651613; in the data active means inhibition above about 42%;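 further: HEK293T cells co-transfected with LRH-1 and StAR promoter luciferase reporter; 0% = vehicle wells and 100% = parental cells lacking receptor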); details: cell-based LRH-1 luciferase reporter, inverse agonism; at 3.6 µM; stronger effect = higher value
# [7] = target: Steroidogenic factor 1 (Homo sapiens) (UniProt Q13285); assay: SF1 (NR5A1) inverse agonists, counter-screen for LRH-1 inverse agonist project, cell-based, luminescence, high throughput (AID 651614; in the data active means inhibition above about 44%;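 further: cells cotransfected with StAR promoter reporter and SF1 expression vector; 0% = vehicle on cells with receptor and 100% = vehicle on cells lacking receptor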); details: cell-based SF1 luciferase reporter, at 3.6 µM, stronger effect = higher value
# Steroidogenic factor 1 (Homo sapiens), sequence (Q13285 whole entry, looked up, the tested form may be a part): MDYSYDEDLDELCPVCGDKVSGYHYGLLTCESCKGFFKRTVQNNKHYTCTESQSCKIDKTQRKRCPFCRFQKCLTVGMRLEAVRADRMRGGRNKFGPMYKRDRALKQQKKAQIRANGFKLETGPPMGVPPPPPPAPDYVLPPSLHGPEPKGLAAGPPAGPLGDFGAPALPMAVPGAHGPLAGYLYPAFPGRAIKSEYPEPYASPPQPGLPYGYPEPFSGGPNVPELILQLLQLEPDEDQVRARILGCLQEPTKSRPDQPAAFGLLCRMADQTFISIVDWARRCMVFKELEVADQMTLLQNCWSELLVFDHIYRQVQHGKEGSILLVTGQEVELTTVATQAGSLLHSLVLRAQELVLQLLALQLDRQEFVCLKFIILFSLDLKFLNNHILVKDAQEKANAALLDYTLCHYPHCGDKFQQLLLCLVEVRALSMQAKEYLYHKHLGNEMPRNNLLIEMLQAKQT
# [8] = VP16 transactivation reporter inhibitors, counter-screen for LRH-1 inverse agonist project, cell-based, luminescence, high throughput (AID 651615; in the data active means inhibition above about 33%); details: Gal4-VP16 luciferase reporter cells, at 3.6 µM, stronger effect = higher value
# [9] = system: transactivating tegument protein VP16 (Human herpesvirus 1); assay: VP16 transactivation reporter inhibitors, counter-screen for SRC2 inhibitor project, cell-based, luminescence, single concentration (AID 652007; in the data active means inhibition above about 36%); details: cell-based VP16 transactivation luciferase reporter, at 8.9 µM, stronger effect = higher value
# [10] = target: Nuclear receptor coactivator 2 (Homo sapiens) (UniProt Q15596); assay: SRC2 coactivator transcriptional activity inhibitors, confirmation, cell-based, luminescence, HEK293, triplicate (AID 652008;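 active means mean inhibition above 46.5%, the solvent-only control mean plus 3 SD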;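 further: 0% = DMSO-treated cells and 100% = Gossypol at 36 µM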); details: HEK293 GAL4-SRC2 luciferase reporter, at 8.9 µM, stronger effect = higher value
# Nuclear receptor coactivator 2 (Homo sapiens), sequence (Q15596 whole entry, looked up, the tested form may be a part): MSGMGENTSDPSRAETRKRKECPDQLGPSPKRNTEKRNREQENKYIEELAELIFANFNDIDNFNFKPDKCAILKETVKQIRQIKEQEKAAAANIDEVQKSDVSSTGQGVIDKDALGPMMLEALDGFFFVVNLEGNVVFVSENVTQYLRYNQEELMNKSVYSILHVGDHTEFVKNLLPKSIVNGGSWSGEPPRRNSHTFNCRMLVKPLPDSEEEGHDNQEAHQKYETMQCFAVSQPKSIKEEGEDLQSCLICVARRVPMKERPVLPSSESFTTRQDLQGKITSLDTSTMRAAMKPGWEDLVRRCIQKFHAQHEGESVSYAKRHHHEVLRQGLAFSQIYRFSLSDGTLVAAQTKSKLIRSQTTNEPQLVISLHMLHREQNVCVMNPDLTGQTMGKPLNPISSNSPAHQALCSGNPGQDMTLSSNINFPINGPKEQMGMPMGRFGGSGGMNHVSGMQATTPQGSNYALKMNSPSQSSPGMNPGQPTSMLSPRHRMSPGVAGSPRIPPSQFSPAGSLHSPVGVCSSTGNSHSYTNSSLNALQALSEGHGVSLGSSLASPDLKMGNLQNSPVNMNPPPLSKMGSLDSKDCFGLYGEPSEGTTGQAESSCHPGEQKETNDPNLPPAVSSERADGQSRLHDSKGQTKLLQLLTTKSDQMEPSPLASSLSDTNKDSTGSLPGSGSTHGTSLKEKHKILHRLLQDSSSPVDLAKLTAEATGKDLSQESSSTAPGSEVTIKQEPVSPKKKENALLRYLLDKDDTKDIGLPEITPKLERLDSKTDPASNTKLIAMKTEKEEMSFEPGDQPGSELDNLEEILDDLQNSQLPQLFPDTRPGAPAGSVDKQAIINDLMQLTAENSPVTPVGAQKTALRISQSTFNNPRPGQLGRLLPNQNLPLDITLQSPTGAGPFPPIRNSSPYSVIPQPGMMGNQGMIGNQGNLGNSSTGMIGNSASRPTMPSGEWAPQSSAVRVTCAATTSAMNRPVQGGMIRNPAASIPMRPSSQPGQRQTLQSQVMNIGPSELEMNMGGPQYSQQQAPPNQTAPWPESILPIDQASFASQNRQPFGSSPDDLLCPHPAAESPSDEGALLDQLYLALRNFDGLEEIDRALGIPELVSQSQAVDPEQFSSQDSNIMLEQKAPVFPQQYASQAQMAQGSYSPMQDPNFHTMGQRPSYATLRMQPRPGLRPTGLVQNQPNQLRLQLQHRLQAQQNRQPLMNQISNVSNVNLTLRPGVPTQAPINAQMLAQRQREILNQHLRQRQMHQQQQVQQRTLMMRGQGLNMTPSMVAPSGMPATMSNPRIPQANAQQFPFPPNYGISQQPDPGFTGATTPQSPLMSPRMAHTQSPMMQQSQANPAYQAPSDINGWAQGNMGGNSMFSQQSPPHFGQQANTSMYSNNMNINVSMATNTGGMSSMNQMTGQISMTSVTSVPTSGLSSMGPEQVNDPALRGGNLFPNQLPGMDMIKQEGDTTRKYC
Compound,inhibition [1],inhibition [2],inhibition [3],inhibition [4],inhibition [5],inhibition [6],inhibition [7],inhibition [8],inhibition [9],inhibition [10]
CC(C)Nc1ncnc2ccc(Br)cc12,74.3% (active),72.7% (active),65.3% (active),58.9% (active),17.8%,61.1% (active),58.4% (active),71% (active),20.2%,65.7% (active)
CC1OC2CC(=O)OC2C2=C1C(=O)c1c(O)cccc1C2=O (stereo not given),97.6% (active),95.2% (active),97.5% (active),95.2% (active),96.8% (active),110% (active),98.2% (active),96.8% (active),98.9% (active),99.7% (active)
CCN(CC)c1ccc(C(=C2C=CC(=[N+](CC)CC)C=C2)c2ccccc2)cc1,95.5% (active),95.9% (active),-95%,94.3% (active),97.7% (active),109% (active),99.1% (active),98.7% (active),98.3% (active),99.5% (active)
Cc1ccc(/C=C2\SC(=S)N(CCCC(=O)Nc3ccccn3)C2=O)cc1,49.1% (active),33.9% (active),55.7% (active),28.9% (active),57.5% (active),45.8% (active),64.2% (active),39.1% (active),58.3% (active),88.4% (active)
O=C(CCCN1C(=O)/C(=C/c2ccccc2Cl)SC1=S)NNC(=O)c1ccccc1Cl,58% (active),31.3% (active),40%,40.9% (active),54.6% (active),55.1% (active),46.8% (active),45% (active),80.7% (active),87.5% (active)
CCCn1c(C)cc(C(=O)CN2C(=O)c3ccccc3S2(=O)=O)c1C,70.8% (active),60.4% (active),45.7%,55% (active),67% (active),36%,62.4% (active),51.2% (active),62.8% (active),80.5% (active)
Cc1ccc(N(Cc2cc(=O)[nH]c3ccccc23)C(=O)CCl)c(C)c1,55.3% (active),34.3% (active),34.3%,24.6%,37.3% (active),72.4% (active),75.5% (active),46% (active),44.4% (active),60% (active)
CCOC(=O)c1ccc(NC(=O)c2ccc(C)c(S(=O)(=O)N3CCOCC3)c2)cc1,31.4%,47.9% (active),3.47%,54.1% (active),65.1% (active),50.5% (active),66.5% (active),66% (active),47.4% (active),33.8%
COc1cc(C(=O)/C=C/c2cccnc2)c([N+](=O)[O-])cc1OC,33.2%,45.3% (active),29.4%,48.8% (active),59.3% (active),59.1% (active),56.7% (active),68.5% (active),18.2%,45.8%
O=C(O)c1ccc(N/N=C/c2ccc3nccnc3c2)cc1,17.8%,10.9%,-44.9%,10.3%,48.4% (active),21.4%,61% (active),14.8%,42.2% (active),75.5% (active)
CC(C)(C)c1ccc(C(=O)Nc2ccc(CC(=O)O)cc2)o1,54.1% (active),40% (active),37.9%,42% (active),45.1% (active),52.5% (active),46.9% (active),37.7% (active),70.2% (active),92.1% (active)
Cc1cc(C(=O)CSc2nc3ccccc3[nH]2)c(C)n1CC1CCCO1 (stereo not given),5.02%,30.5% (active),-86.8%,-6.65%,-34.6%,-80.8%,-1.87%,32.9% (active),31.5%,50.9% (active)
Cc1nc2c(-c3ccc(F)cc3)cnn2c(N)c1-c1ccccc1,55.5% (active),38.8% (active),29.6%,7.29%,6.33%,-102%,-17.6%,-0.77%,74.5% (active),79.6% (active)
Cc1[nH]c2ccccc2c(=O)c1C(=O)/C=C/c1ccccc1,76.1% (active),58% (active),73.7% (active),59.6% (active),76.2% (active),90.2% (active),82.9% (active),77.8% (active),39% (active),72.7% (active)
COCC(=O)OC1CCn2c1nc1c2C(=O)C(C)=C(NC(C)=O)C1=O (stereo not given),91.9% (active),86.7% (active),75.1% (active),85.7% (active),80.1% (active),99.7% (active),86.6% (active),90.8% (active),57.3% (active),73.5% (active)
